From PubChem BioAssay
RECQ1 helicase: qHTS Assay for Inhibitors of RecQ-Like Dna Helicase 1 (RECQ1) | RECQ1 DNA unwinding, red fluorescence kinetic read | ATP-dependent DNA helicase Q1 (Homo sapiens), P46063 | 240,000 tested, 0.54% active | Potency, µM (top dose mostly 57.3 µM), for the others: at the top dose activity, negative = inhibition, most hits filed as inhibitors;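 also: potency is read from the fitted curve at half-maximal effect; plate controls were vehicle for no effect and no enzyme for full effect; nearly all actives have a fitted effect of over 30% in size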
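RECQ1T1 50 nM; forked duplex (20 bp + 30-nt ss tails) 200 nM, ATP 2 mM final; pH 8.0, 2 mM MgCl2, 2.5 ug/ml poly(dI-dC); 15 min compound preincubation; discontinuous kinetic read over 2 h at RT.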
APE1 inh: qHTS Assay for Inhibitors of the Human Apurinic/apyrimidinic Endonuclease 1 (APE1); DNA repair nuclease/redox regulator APEX1 (Homo sapiens), P27695; 350,000 tested, 0.35% active; Potency, µM (highest dose often 65.8 µM), for inactives: at the top dose activity change, negative = inhibition, actives largely listed as inhibitors; recombinant APE1, TAMRA/BHQ-2 abasic DNA cleavage fluorescence;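 also: potency is read from the fitted curve at half-maximal effect; plate controls were vehicle for no effect and reference inhibitor for full effect; nearly all actives have a fitted effect of over 55% in size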
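APE1 at 0.75 nM final was preincubated with compound 15 min at room temperature, then 50 nM double-stranded THF abasic-site substrate (5'-TAMRA/3'-BHQ-2) was added. Fluorescence (ex 525/em 598 nm) was read kinetically; third-minus-first read gave activity.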
FEN1 inh: qHTS Assay for the Inhibitors of Human Flap endonuclease 1 (FEN1). Potency, µM (series often up to 114 µM), inactives show at the top dose activity change, negative = inhibition, hits mostly inhibitors. 390,000 tested, 0.35% active. P39748. Recombinant FEN1 flap cleavage, fluorescence, 15 min. AID 588795, 2011; also: potency is read from the fitted curve at half-maximal effect; nearly all actives have a fitted effect of over 65% in size
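Enzyme 10 nM, 15 min RT preincubation with compound; start with substrate 50 nM final; reads at 0 and 15 min; qHTS titration, four-parameter Hill fit.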
BLM helicase inh: qHTS Assay for Inhibitors of Bloom's syndrome helicase (BLM); recombinant BLM DNA unwinding, fluorescence dequenching; RecQ-like DNA helicase BLM (Homo sapiens), P54132; AID 2528, 2010; 350,000 tested, 0.2% active; Potency, µM (titrated, usually from 56.1 µM), without a hit: at the highest dose activity change, negative = inhibition, actives largely listed as inhibitors;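 also: potency is read from the fitted curve at half-maximal effect; plate controls were vehicle for no effect and no enzyme for full effect; nearly all actives have a fitted effect of over 35% in size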
WRN helicase inh: qHTS for Inhibitors of WRN Helicase; 360,000 tested, 0.46% active; WRN helicase unwinding, fluorescent forked duplex, kinetic; Potency, µM (doses to about 114 µM), for inactives: at the top dose activity change, negative = inhibition, usual class: inhibitors; Bifunctional 3'-5' exonuclease/ATP-dependent helicase WRN (Homo sapiens), Q14191; also: potency is read from the fitted curve at half-maximal effect; nearly all actives have a fitted effect of over 55% in size
Target sequence (Q14191 whole entry, looked up): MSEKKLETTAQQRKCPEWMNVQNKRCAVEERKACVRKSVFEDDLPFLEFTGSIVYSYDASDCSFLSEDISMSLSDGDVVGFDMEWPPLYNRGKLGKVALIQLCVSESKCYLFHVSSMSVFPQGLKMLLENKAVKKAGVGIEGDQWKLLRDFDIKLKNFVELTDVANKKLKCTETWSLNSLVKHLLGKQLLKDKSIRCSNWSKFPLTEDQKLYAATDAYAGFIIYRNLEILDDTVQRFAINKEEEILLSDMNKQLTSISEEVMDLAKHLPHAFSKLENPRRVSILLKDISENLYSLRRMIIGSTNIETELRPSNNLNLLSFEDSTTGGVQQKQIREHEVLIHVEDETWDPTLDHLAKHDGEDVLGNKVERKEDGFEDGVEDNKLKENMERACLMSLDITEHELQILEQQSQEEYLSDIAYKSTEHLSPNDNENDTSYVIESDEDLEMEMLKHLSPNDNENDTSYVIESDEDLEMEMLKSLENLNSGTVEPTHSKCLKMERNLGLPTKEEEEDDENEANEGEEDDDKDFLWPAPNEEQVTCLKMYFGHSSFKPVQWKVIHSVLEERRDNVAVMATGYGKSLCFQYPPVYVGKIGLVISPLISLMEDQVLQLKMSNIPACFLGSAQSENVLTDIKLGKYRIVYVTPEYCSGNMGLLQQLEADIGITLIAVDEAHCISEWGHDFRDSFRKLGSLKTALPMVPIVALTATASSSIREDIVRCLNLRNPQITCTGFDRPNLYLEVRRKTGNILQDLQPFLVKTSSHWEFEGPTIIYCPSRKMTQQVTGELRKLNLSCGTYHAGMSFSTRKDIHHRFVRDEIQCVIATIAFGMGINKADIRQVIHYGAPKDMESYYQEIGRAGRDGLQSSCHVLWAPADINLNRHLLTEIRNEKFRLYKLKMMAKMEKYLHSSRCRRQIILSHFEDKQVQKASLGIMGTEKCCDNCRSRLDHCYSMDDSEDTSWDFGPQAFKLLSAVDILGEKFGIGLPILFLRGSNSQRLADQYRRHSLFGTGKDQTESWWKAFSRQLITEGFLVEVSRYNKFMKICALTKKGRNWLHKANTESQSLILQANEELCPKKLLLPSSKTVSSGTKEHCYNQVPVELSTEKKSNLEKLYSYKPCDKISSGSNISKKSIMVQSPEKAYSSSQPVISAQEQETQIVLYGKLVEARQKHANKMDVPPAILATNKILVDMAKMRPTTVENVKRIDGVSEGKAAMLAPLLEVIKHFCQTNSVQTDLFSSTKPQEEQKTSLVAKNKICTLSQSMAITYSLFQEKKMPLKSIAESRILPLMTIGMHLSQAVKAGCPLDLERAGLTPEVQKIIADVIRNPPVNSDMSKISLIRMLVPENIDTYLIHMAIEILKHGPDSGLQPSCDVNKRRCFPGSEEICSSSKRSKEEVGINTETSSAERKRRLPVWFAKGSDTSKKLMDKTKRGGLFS
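Kinetic red-fluorescence monitoring (525/598 nm) tracks WRN helicase activity after 100 nM fluorophore-quencher forked duplex and 2 mM ATP are added to 20 nM enzyme pretreated 15 min at room temperature with compound.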
PI5P4Ka inh: qHTS for Inhibitors of phosphatidylinositol 5-phosphate 4-kinase (PI5P4K) | Phosphatidylinositol 5-phosphate 4-kinase type-2 alpha (Homo sapiens), P48426 | 330,000 tested, 1.2% active | max response, % | PI5P4Kalpha enzyme, ADP-Glo luminescence, 60 min; stronger effect = lower value; active = max response of -50% or lower; inconclusive = between -30% and -50%; inactive = -30% or higher; also: value at the top dose of about 77 µM
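Luminescence from ADP-Glo served as readout of PI5P4Kalpha activity in a qHTS format. Reaction: enzyme, substrate, compound, ATP at 5 microM final, 60 min at RT.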
Starred values were filed as active, the others as inactive; i = inactive; u = inconclusive; x = no result shown; [ ] = remark or other dose. The list is not random: actives were taken first. Their share in the collection is about 1.5%. Unless noted, calls follow the shape of the dose curve; as a rule, active = well fitted curve in the direction sought with a large enough effect; inconclusive = small, poorly fitted or top-dose-only effect, or another doubt; inactive = no such curve, though single readings can be large; an effect the other way counts as inactive or inconclusive. Unless noted, % is scaled to controls: 0 for no effect and ±100 for the full control effect.

SMILES	RECQ1 helicase	APE1 inh	FEN1 inh	BLM helicase inh	WRN helicase inh	PI5P4Ka inh
O=C(/C=C/c1ccc(Br)cc1)c1ccco1	-9%	0%	-1%	-4%	u	-10
CCOc1ccccc1NC(=O)CCc1c(C)nn(-c2ccc(N3CCOCC3)nn2)c1C	x	x	-3%	0%	x	x
CCOC(=O)C1=C(O)C(=O)N(c2ccccc2)C1c1cccc([N+](=O)[O-])c1 (configuration not stated)	23%	-4%	-1%	-2%	2%	-5
Nc1c(C(=O)Nc2ccc(Br)cc2)sc2nc(-c3ccco3)ccc12	-22%	-14%	-11%	-21%	-21%	u
COc1cc(C2OC(=O)c3c2ccc(OC)c3OC)ccc1O (configuration not stated)	x	-6%	x	x	x	x
COC(=O)C1=C(C)N(CCCC(=O)O)C(=O)NC1c1cccc(Cl)c1Cl (configuration not stated)	x	x	0%	x	-6%	-98*
Nc1ccc(S(=O)(=O)N2CCOCC2)cc1	x	x	-3%	x	x	x
N#Cc1c(-c2ccco2)c2c([nH]c1=S)CCCC2	i	11%	7%	u	u	-78*
Cc1ccc(N)cc1O	-4%	-11%	-19%	x	9%	1
CNC(=S)N/N=C/c1cc(Br)cc(Br)c1O	-8%	-14%	-9%	3%	-26%	u
O=C(OCc1ccccc1)N1CCN(/[N+]([O-])=N/Oc2ccc([N+](=O)[O-])cc2[N+](=O)[O-])CC1	x	x	-4%	x	x	x
Cc1ccc(-n2ncc(-c3n[nH]c(=S)o3)c2N)cc1C	x	x	x	x	-1%	-76*
O=C(NCCn1cc(SCc2ccccc2F)c2ccccc21)c1cccs1	x	x	4%	-13%	x	x
O=C(NNc1c(Cl)cccc1Cl)c1sc2ccccc2c1Cl	x	x	1%	x	x	x
CCCCC1=CC2=CC(=O)C(C)(OC(=O)CC)C(=O)C2=CN1CCCN(CC)CC (configuration not stated)	6%[11.5 µM]	-1%[12.4 µM]	x	-9%[12.4 µM]	x	x
CSc1ccc(C=NNc2ccc(S(=O)(=O)Nc3ccccc3C(=O)O)cc2[N+](=O)[O-])cc1	x	8.4µM*	-5%	x	u	-53*
CC(=O)/C(C#N)=C1\NC(=O)C(Cc2cc(Cl)ccc2Cl)S1 (configuration not stated)	-4%	-7%	15%	-12%	-3%	-53*
COc1cc(/C=C2/C(=O)NN(c3ccc(Cl)cc3)C2=O)cc(OC)c1O	x	16%	-11%	-7%	-26%	-3
O=c1c(O)c(-c2ccc(O)c(O)c2)oc2ccccc12	2.2µM*	u	x	-9%	x	x
CC(C)(C)c1ccc(Cc2n[nH]c(=S)[nH]c2=O)cc1	x	-4%	2%	1%	-9%	u
Brc1ccc(C2Nc3cccc4cccc(c34)N2)o1	u	u	28µM*	-1%	-21%[57.1 µM]	x
O.O.O.O.O.O.O.O=S(=O)([O-])[O-].[Co+2]	16µM*	u	x	8.9µM*	x	x
Cc1ccc(N=c2ssnc2Cl)cc1	-5%	2%	-1%	-2%	50µM*	-66*
Cc1nn2c(=O)cc(COC(=O)c3ccc(NC(=O)c4cccs4)cc3)nc2s1	x	x	-5%	-2%	x	x
N#Cc1c(-c2ccc(-c3ccccc3)cc2)no[n+]1[O-]	x	-7%	x	x	x	x
SMILES	RECQ1 helicase	APE1 inh	FEN1 inh	BLM helicase inh	WRN helicase inh	PI5P4Ka inh
COc1ccc(C(=O)NNC(=O)c2ccccn2)cc1	-5%	2%	-3%	6%	4%	-57*
CC1=C/C(=C(\c2cc(C)c(O)c(Br)c2)c2ccccc2S(=O)(=O)O)C=C(Br)C1=O	x	-41%	u	u	u	-77*
CCOC(=O)c1c(N)sc(=S)c2c1CCC2	u	35µM*	-19%	-27%	-28%	u
CC[C@H](C)[C@H](NC(=O)[C@H](C)NC(=O)[C@H](Cc1cnc[nH]1)NC(=O)[C@@H]1CCCN1C(=O)CNC(=O)[C@H](CC(C)C)NC(=O)[C@H](CC(C)C)NC(=O)[C@H](Cc1ccc(O)cc1)NC(=O)CNC(=O)[C@H](C)NC(=O)[C@H](CO)NC(=O)[C@H](CC(N)=O)NC(=O)[C@H](CC(C)C)NC(=O)[C@@H](NC(=O)[C@H](Cc1c[nH]c2ccccc12)NC(=O)CN)[C@@H](C)O)C(=O)N[C@@H](CC(=O)O)C(=O)N[C@@H](CC(N)=O)C(=O)N[C@@H](Cc1cnc[nH]1)C(=O)N[C@@H](CCCNC(=N)N)C(=O)N[C@@H](CO)C(=O)N[C@@H](Cc1ccccc1)C(=O)N[C@@H](CO)C(=O)N[C@@H](CC(=O)O)C(=O)N[C@@H](CCCCN)C(=O)N[C@@H](Cc1cnc[nH]1)C(=O)NCC(=O)N[C@@H](CC(C)C)C(=O)N[C@H](C(N)=O)[C@@H](C)O	10%	0%	x	-3%	x	x
CC1CCCCC1NC(=O)CSc1ccsc1[N+](=O)[O-] (configuration not stated)	i	2%	6%	-5%	-17%	-3
CCN1C(=O)/C(=C\C=C\c2ccccc2[N+](=O)[O-])SC1=S	i	-5%	6%	-8%	8%	-3
CCOC(=O)C1CCCN(C(=O)Cn2sc3nc(C)cc(C)c3c2=O)C1 (configuration not stated)	-2%	0%	u	-9%	-1%	-81*
CC(=O)N1CCc2cc(CNS(=O)(=O)c3ccccc3C(F)(F)F)ccc21	x	x	-9%	1%	x	x
C/C=C/C=C\C(=O)Nc1cccc(C2=NOC3(C2)C[C@@H](C(N)=O)N(C(=O)c2cc([N+](=O)[O-])cc([N+](=O)[O-])c2C)C3)c1 (some centres not stated)	i	11%	9%	-5%	-8%	-71*
O=C(CC1N=C2c3ccccc3N=C(SCc3cccc(Cl)c3)N2C1=O)NCCc1ccccc1 (configuration not stated)	x	x	-3%	-7%	x	x
Cc1cc(/C=N/NC(N)=S)c(O)c(/C=N/NC(N)=S)c1	i	2%	-4%	0%	-8%	-64*
COc1ccc(C)cc1Nc1nc(N)c2cc(OC)c(OC)cc2n1	x	2%	u	20µM*	u	-12
CC(=O)OC[C@]12CC[C@H]3[C@@](C)(CC[C@H]4C(C)(C)CCC[C@]34C)[C@@H]1C[C@H](C1=CC(=O)O[C@H]1OC(C)=O)O2	x	9.5µM*	x	x	x	x
NC1=C(Br)C(=O)c2ncccc2C1=O	x	x	-12%	x	u	-1
Cc1ccc(CNc2ccc(N3CCNCC3=O)cc2)cc1	x	-4%	x	x	x	x
Cc1ccc2c(Br)cc(Br)c(O)c2n1	x	x	x	-2%	x	x
CC1=NN(C(N)=S)C(=O)C1N=Nc1c(Cl)cc([N+](=O)[O-])cc1Cl (configuration not stated)	x	5%	-4%	-8%	-19%	-57*
Brc1cccc[n+]1CCCC[n+]1ccccc1Br	x	x	79µM*	x	x	x
CCOc1[nH]c(/N=C/c2ccccc2)c(C#N)c1C#N	x	x	4%	x	x	x
N=C1C(c2nc(-c3cccc([N+](=O)[O-])c3)cs2)=C(O)CN1NC(=O)c1ccco1	i	0%	-21%	-1%	u	-55*
C/C(=N\NC(=O)c1cc2ccccc2cc1O)c1ccc(C)o1	x	4%	-5%	-8%	-29%	-61*
CCOC(=O)c1sc(=S)n(-c2ccccc2)c1N(C(C)=O)C(C)=O	-2%	2%	u	-7%	u	-75*
